Assay results from PubChem BioAssay (Tox21).
Values joined by “and” are separate entries in the source; they are usually repeats but may differ in a detail not shown here. Equal values may be shown once. Records with an inconclusive call do not appear. More than one record can exist for a structure, and the calls need not agree. Active and inactive are the calls of the source. Unless noted, calls follow the shape of the full dose curve.

Experiments:
[1] = Nuclear factor erythroid 2-related factor 2/antioxidant responsive element (Nrf2/ARE) small molecule agonists: qHTS cell viability counter screen in human keratinocytes (AID 1919968; active = well fitted curve in the direction sought with a large enough effect in the repeat runs; an effect the other way counts as inactive or inconclusive; also: nearly all actives have a fitted effect of over 55% in size)
How it was run: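 KeratinoSens cells (HaCaT keratinocytes stably carrying an ARE-luciferase reporter) were seeded at 1,500 cells/well and rested 5 h at 37 C/5% CO2. They were then exposed to compounds in DMSO for 23 h. Viability was read by CellTiter-Fluor fluorescence after 1 h.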

[2] = Nuclear factor erythroid 2-related factor 2/antioxidant responsive element (Nrf2/ARE) small molecule agonists: luciferase reporter gene qHTS assay in human keratinocytes (AID 1919969); also: nearly all actives have a fitted effect of over 35% in size; also: potency is read from the fitted curve at half-maximal effect
[3] = target: Gonadotropin-releasing hormone receptor (Homo sapiens) (UniProt P30968); experiment: Human gonadotropin-releasing hormone receptor (GnRHR) small molecule agonists, calcium flux assay in GnRHR-HEK293 cells (AID 1920063); also: nearly all actives have a fitted effect of over 35% in size
Chain of Gonadotropin-releasing hormone receptor (Homo sapiens) (P30968 whole entry, looked up): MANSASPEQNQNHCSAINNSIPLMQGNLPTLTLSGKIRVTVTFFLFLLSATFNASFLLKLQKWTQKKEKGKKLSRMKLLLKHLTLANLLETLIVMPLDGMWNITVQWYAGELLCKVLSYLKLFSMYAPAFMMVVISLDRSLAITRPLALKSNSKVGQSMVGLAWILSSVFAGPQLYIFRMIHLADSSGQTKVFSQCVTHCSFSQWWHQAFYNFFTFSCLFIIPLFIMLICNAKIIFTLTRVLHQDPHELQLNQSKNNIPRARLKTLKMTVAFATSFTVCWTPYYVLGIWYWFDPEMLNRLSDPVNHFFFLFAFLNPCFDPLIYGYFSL
How it was run: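 HEK293 cells stably expressing human GnRHR were plated 18 h at 37 °C, loaded with calcium dye 1 h at 37 °C, then given compound in agonist mode; fluorescence (Ex/Em 480/540) read kinetically for 3 min at 1 s intervals.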

[4] = target: KiSS-1 receptor (Homo sapiens) (UniProt Q969F8); experiment: Human kisspeptin (KISS1R) small molecule agonists, calcium flux assay in KISS1R-HEK293 cells (AID 1920064; active = well fitted curve in the direction sought with a large enough effect in the repeat runs; an effect the other way counts as inactive or inconclusive)
Chain of KiSS-1 receptor (Homo sapiens) (Q969F8 whole entry, looked up): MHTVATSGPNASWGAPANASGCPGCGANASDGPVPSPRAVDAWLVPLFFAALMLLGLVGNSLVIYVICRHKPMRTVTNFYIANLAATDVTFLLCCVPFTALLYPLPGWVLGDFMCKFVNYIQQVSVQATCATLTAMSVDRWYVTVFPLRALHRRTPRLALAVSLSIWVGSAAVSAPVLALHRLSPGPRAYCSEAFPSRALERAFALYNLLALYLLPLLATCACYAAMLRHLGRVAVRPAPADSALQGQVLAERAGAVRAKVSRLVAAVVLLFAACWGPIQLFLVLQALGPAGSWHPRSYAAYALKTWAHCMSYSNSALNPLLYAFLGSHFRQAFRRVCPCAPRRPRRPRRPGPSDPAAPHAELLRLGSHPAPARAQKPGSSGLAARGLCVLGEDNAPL
How it was run: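 HEK293 cells stably expressing human KISS1R were plated 18 h at 37 °C, loaded with calcium dye for 1 h at 37 °C, then given compound by pin tool. Fluorescence (Ex/Em 480/540) was read kinetically for 3 min.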

[5] = G protein-coupled receptor (GPCR) small molecule agonists, calcium flux assay: HEK293 wild type cell line counter screen (AID 1920065)
How it was run: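 Cells were plated and cultured 18 h at 37 C/5% CO2, then loaded with calcium dye for 1 h at 37 C. Compounds in DMSO were pin-transferred in agonist mode, and fluorescence (Ex/Em 480/540) was read kinetically for 3 min at 1 s intervals.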

[6] = p53 small molecule agonists, cell-based qHTS assay with human liver microsomes (AID 1963577);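 also: p53 response element beta-lactamase reporter cells with liver microsomes plus NADPH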
How it was run: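 In this qHTS, p53 response-element beta-lactamase cells receive test compound together with a microsome/NADPH activating system (0.5 mg/mL final each) and are incubated 16 h at 37 C before LiveBLAzer fluorescence detection.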

[7] = p53 small molecule agonists, cell-based qHTS assay with rat liver microsomes (AID 1963578)
How it was run: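 Agonist mode in p53RE-bla reporter cells, with compounds co-incubated 16 h at 37 C alongside 0.5 mg/mL rat liver microsomes and 0.5 mg/mL NADPH (final), followed by a 2 h LiveBLAzer detection step.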

[8] = p53 small molecule agonists, cell-based qHTS assay with human liver microsomes: qHTS cell viability counter screen (AID 1963579); also: nearly all actives have a fitted effect of over 45% in size; also: potency is read from the fitted curve at half-maximal effect
How it was run: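 Metabolically activated exposure: compounds, human liver microsomes and NADPH (0.5 mg/mL final apiece) were added to p53RE-bla cells seeded 5 h earlier, left 16 h at 37 C, and then assessed for viability by CellTiter-Glo luminescence.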

[9] = p53 small molecule agonists, cell-based qHTS assay with rat liver microsomes: qHTS cell viability counter screen (AID 1963580); also: nearly all actives have a fitted effect of over 45% in size
How it was run: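 p53RE-bla HCT-116 cells were exposed 16 h at 37 C to compounds with rat liver microsomes (0.5 mg/mL) and NADPH (0.5 mg/mL). Viability was measured in the same wells as ATP content by CellTiter-Glo luminescence.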

[10] = p53 small molecule agonists, cell-based qHTS assay: qHTS cell viability counter screen (AID 1963581); also: nearly all actives have a fitted effect of over 45% in size
How it was run: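 p53RE-bla HCT-116 cells were exposed to compounds for 16 h at 37 C; after the beta-lactamase FRET read in the same wells, CellTiter-Glo was added and luminescence (intracellular ATP) read after 30 min at room temperature.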

[11] = p53 small molecule agonists, cell-based qHTS assay (AID 1963582; active = well fitted activation curve with a large enough effect in the signal ratio in the repeat runs, not every such curve was filed as active; the % refers to the signal ratio)
How it was run: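 p53RE-bla beta-lactamase reporter cells rested 5 h at 37 C/5% CO2, then received compounds in DMSO by pin transfer and were incubated 16 h at 37 C. LiveBLAzer B/G FRET substrate was loaded for 2 h at room temperature before fluorescence reading.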

[12] = target: 5-hydroxytryptamine receptor 2A (Homo sapiens) (UniProt P28223); experiment: 5-hydroxytryptamine receptor 2A (HTR2A) small molecule agonists, cell-based qHTS assay (AID 1963587); also: nearly all actives have a fitted effect of over 30% in size
Chain of 5-hydroxytryptamine receptor 2A (Homo sapiens) (P28223 whole entry, looked up): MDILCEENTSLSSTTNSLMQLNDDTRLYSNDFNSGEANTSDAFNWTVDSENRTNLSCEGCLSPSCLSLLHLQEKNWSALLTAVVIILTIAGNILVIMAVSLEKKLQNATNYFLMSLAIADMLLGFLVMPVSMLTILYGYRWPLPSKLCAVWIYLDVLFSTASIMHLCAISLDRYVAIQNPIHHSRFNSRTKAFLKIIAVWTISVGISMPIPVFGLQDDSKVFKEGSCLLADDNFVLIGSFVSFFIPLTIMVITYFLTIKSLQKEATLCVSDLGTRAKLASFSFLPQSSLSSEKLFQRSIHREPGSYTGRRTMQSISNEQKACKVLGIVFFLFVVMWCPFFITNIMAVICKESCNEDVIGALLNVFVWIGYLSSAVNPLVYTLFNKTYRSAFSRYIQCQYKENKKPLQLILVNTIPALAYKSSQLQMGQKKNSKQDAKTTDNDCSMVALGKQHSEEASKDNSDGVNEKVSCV
How it was run: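 CHO cells stably expressing human HTR2A, plated 18 h, loaded with calcium dye 1 h at 37 C. Agonist mode: compounds added and intracellular calcium fluorescence recorded kinetically for 2 min at 1 sec intervals.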

[13] = target: Muscarinic acetylcholine receptor M1 (Homo sapiens) (UniProt P11229); experiment: Cholinergic receptor muscarinic 1 (CHRM1) small molecule antagonists, cell-based qHTS assay (AID 1963588); also: nearly all actives have a fitted effect of over 40% in size
Chain of Muscarinic acetylcholine receptor M1 (Homo sapiens) (P11229 whole entry, looked up): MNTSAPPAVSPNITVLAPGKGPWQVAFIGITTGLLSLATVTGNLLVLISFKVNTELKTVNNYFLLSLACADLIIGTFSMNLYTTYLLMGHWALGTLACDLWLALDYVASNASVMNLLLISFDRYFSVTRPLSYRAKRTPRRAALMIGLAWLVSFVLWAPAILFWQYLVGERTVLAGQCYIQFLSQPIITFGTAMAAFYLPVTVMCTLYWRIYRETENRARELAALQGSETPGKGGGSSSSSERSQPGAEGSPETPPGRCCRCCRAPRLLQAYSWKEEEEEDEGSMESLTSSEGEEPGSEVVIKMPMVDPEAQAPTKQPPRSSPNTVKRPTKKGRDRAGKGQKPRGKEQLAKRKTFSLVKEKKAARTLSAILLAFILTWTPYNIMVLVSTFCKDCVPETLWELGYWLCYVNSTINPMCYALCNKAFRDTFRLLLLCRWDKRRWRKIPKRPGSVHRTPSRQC
How it was run: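 CHRM1-CHO calcium-flux assay, antagonist mode. Cells were seeded 18 h, dye-loaded 1 h at 37 C and given compound for 5 min at RT, then acetylcholine was added at 50nM. FDSS fluorescence was read 3 min; 15 concentrations, three runs.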

[14] = target: Muscarinic acetylcholine receptor M1 (Homo sapiens) (UniProt P11229); experiment: Cholinergic receptor muscarinic 1 (CHRM1) small molecule agonists, cell-based qHTS assay (AID 1963589); also: nearly all actives have a fitted effect of over 35% in size
How it was run: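 CHO cells stably expressing human CHRM1, seeded 18 h at 37 C/5% CO2, dye-loaded 1 h at 37 C, then given compound in agonist mode; intracellular calcium fluorescence read kinetically at 1 s intervals. Fifteen concentrations, three independent runs.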

[15] = cAMP Responsive Elements (CRE) small molecule agonists, cell-based qHTS assay (AID 1963590)
How it was run: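 CRE-bla HEK 293T cells in DMEM with 10% dialyzed FBS, NEAA, pyruvate and 25 mM HEPES were plated 18 h at 37 C/5% CO2, then exposed to compounds in DMSO for 3 h before LiveBLAzer B/G FRET substrate addition.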

[16] = cAMP Responsive Elements (CRE) small molecule antagonists, cell-based qHTS assay (AID 1963591; active = well fitted inhibition curve with a large enough effect in the signal ratio in the repeat runs, not every such curve was filed as active; the % refers to the signal ratio)
How it was run: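 CRE-bla HEK293T cells were plated 18 h at 37 °C/5% CO2, pinned with compound in DMSO, then stimulated with NKH477 at 0.25 uM final for 3 h. LiveBLAzer B/G FRET substrate was added and plates incubated 2 h at room temperature.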

[17] = target: Beta-2 adrenergic receptor (Homo sapiens) (UniProt P07550); experiment: Adrenergic beta2 receptor (ADRB2) small molecule antagonists, cell-based qHTS assay (AID 1963592); also: series mostly up to about 92 µM; nearly all actives have a fitted effect of over 50% in size
Chain of Beta-2 adrenergic receptor (Homo sapiens) (P07550 whole entry, looked up): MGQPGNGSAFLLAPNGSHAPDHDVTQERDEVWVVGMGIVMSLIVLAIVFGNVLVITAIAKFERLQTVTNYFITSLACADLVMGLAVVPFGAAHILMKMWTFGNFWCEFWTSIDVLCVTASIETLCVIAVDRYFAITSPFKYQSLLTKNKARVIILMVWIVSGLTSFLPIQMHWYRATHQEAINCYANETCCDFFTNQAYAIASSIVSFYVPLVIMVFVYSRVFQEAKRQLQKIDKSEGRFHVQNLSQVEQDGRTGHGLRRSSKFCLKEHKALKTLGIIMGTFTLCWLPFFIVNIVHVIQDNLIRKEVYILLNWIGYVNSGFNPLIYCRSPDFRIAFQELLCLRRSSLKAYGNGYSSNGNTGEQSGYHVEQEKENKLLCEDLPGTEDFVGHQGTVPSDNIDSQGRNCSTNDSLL
How it was run: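 Cells (CHO, stable ADRB2 overexpression) incubated 18-20hr at 37C; compounds added from DMSO; agonist mix (1nM isoproterenol, 100uM IBMX, 25uM Ro-20-1724) added; 0.5hr RT; d2-cAMP and anti-cAMP-cryptate added; 1hr RT; 665/615 nm read.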

[18] = target: D(2) dopamine receptor (Homo sapiens) (UniProt P14416); experiment: Dopamine D2 receptor (DRD2) small molecule agonists, cell-based qHTS assay (AID 1963594); also: nearly all actives have a fitted effect of over 35% in size
Chain of D(2) dopamine receptor (Homo sapiens) (P14416 whole entry, looked up): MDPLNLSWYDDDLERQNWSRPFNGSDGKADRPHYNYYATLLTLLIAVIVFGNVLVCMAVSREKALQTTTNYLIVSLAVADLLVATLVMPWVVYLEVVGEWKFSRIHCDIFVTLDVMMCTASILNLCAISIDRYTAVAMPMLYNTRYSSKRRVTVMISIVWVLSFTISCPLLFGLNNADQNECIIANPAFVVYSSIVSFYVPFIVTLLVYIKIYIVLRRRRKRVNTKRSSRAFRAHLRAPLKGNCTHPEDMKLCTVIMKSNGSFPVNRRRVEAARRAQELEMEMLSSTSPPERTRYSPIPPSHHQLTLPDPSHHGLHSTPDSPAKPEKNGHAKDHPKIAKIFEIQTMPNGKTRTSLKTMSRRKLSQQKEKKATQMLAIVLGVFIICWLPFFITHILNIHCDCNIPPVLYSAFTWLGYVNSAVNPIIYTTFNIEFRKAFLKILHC
How it was run: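 HEK293 cells stably expressing human DRD2, pre-treated with PDE inhibitor Ro20-1724 (0.1 mM final) and compound 10 min at room temperature, then stimulated with NKH477 (200nM […]) for 30 min. cAMP read by HTRF (665/620 nm).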

[19] = target: D(2) dopamine receptor (Homo sapiens) (UniProt P14416); experiment: Dopamine D2 receptor (DRD2) small molecule antagonists, cell-based qHTS assay (AID 1963595; active = well fitted inhibition curve with a large enough effect in the signal ratio in the repeat runs, with a control signal flat; the % refers to the signal ratio)
How it was run: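 Antagonist mode in DRD2-HEK293 cells: after compound addition with 0.1 mM Ro20-1724, cells received quinpirole (12 nM) and NKH477 (200 nM) for 30 min at room temperature; HTRF cAMP read after 1 h detection.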

[20] = target: 5-hydroxytryptamine receptor 2A (Homo sapiens) (UniProt P28223); experiment: 5-hydroxytryptamine receptor 2A (HTR2A) small molecule antagonists, cell-based qHTS assay (AID 1963586); also: nearly all actives have a fitted effect of over 45% in size
How it was run: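 Antagonist-mode intracellular calcium assay: DOI (4 nM) added after 5 min compound pre-incubation at room temperature to dye-loaded HTR2A-CHO cells. Fluorescence followed for 3 min, sampled every second.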

Measured: Potency

O=C(O)c1ccccn1
inactive: [1] | [2] | [3] | [4] | [5] | [6] | [7] | [8] | [9] | [10] | [11] | [12] | [13] | [14] | [15] | [16] | [17] | [18]

CNC(=O)Oc1c(C(C)(C)C)cc(C)cc1C(C)(C)C
inactive: [1] | [3] | [4] | [5] | [6] | [7] | [8] | [9] | [10] | [11] | [12] | [13] | [14] | [15] | [16] | [17] | [18] | [19]
active: [2] 61.1 µM

CCN(CC)CCO
inactive: [1] | [2] | [3] | [4] | [5] | [6] | [7] | [8] | [9] | [10] | [11] | [20] | [13] | [14] | [15] | [16] | [17] | [18] | [19]

NCC(O)c1ccc(O)cc1 (stereo not given)
inactive: [1] | [2] | [3] | [4] | [5] | [6] | [7] | [8] | [9] | [10] | [11] | [20] | [13] | [14] | [15] | [16] | [17] | [18] | [19]

N#CC(c1ccccc1)c1ccccc1
inactive: [1] | [2] | [3] | [4] | [5] | [6] | [7] | [8] | [9] | [10] | [11] | [20] | [13] | [14] | [15] | [16] | [17] | [18] | [19]

C=C(C)C(=O)OCC1CO1 (stereo not given)
inactive: [1] | [2] | [3] | [4] | [5] | [6] | [7] | [8] | [9] | [10] | [11] | [20] | [13] | [14] | [15] | [16] | [17] | [18] | [19]

CCOC(=O)CP(=O)(OCC)OCC
inactive: [1] | [2] | [3] | [4] | [5] | [6] | [7] | [8] | [9] | [10] | [11] | [20] | [12] | [14] | [15] | [16] | [17] | [18] | [19]

OCCSSCCO
inactive: [1] | [2] | [3] | [4] | [5] | [6] | [7] | [8] | [9] | [10] | [11] | [12] | [13] | [14] | [15] | [16] | [17] | [18] | [19]

C=CC=O
inactive: [1] | [2] | [3] | [4] | [5] | [6] | [7] | [8] | [9] | [10] | [11] | [20] | [12] | [14] | [15] | [17] | [18] | [19]

C=CC(C)=O
inactive: [1] | [3] | [4] | [5] | [6] | [7] | [8] | [9] | [10] | [11] | [20] | [14] | [15] | [16] | [17] | [19]
active: [2] 5.97 µM

c1ccc(C2CO2)cc1 (stereo not given)
inactive: [1] | [2] | [3] | [4] | [5] | [6] | [7] | [8] | [9] | [10] | [11] | [12] | [13] | [14] | [15] | [16] | [17] | [18] | [19]

CCN(N=O)C(N)=O
inactive: [1] | [2] | [3] | [4] | [5] | [6] | [7] | [8] | [9] | [10] | [11] | [12] | [13] | [14] | [15] | [16] | [17] | [18] | [19]

CCc1ccccc1C
inactive: [1] | [2] | [3] | [4] | [5] | [6] | [7] | [8] | [9] | [10] | [11] | [20] | [13] | [14] | [15] | [16] | [17] | [18] | [19]

O=S(=O)(Cl)Cl
inactive: [1] | [2] | [3] | [4] | [5] | [6] | [7] | [8] | [9] | [10] | [11] | [20] | [12] | [15] | [16] | [17] | [18] | [19]

CCCCOC(=O)c1ccccc1C(=O)OCc1ccccc1
inactive and 646 nM (active): [8]
inactive and 68.6 µM (active): [2]
inactive: [1] | [3] | [4] | [5] | [6] | [7] | [9] | [10] | [11] | [12] | [13] | [14] | [15] | [16] | [17] | [18] | [19]
